# ST2 IL33 inh: IL1RL1 inhibition. Q01638. AID 1259354. inhibition, % for hits at 17 µM. AlphaLISA ST2-Fc/biotin-IL-33 interaction, 1 h. 78,000 tested, 2.3% active; in the data active means inhibition above about 30%
# Target sequence (Q01638 whole entry, looked up): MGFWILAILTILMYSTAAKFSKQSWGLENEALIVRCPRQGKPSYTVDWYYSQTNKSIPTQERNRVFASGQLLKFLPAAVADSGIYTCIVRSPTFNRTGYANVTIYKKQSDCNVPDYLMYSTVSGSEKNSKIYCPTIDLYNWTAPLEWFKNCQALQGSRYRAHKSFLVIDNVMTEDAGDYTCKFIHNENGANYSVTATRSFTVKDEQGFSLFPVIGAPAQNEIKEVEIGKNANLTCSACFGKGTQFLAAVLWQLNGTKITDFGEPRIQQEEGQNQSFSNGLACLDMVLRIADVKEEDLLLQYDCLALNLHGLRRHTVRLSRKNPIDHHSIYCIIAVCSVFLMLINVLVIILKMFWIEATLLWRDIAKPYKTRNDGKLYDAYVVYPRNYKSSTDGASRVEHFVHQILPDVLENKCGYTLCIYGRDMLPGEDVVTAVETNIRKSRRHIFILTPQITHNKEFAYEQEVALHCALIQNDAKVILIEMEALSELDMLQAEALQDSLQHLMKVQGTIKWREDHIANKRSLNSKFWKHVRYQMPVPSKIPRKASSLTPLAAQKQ
# * hit, by the source's call; i = inactive. Many of the other results were omitted from the sample, so hits are more common in it than they were.
SMILES,ST2 IL33 inh
COc1ccc(-c2nnc(/C=C/c3ccccc3)o2)cc1,i
Nc1c(Cl)cc(Cl)cc1[N+](=O)[O-],37%*
Cc1nc2sc(C(c3ccccc3)N3CCc4ccccc4C3)c(O)n2n1 (configuration not stated),i
Nc1nnc(/C=C/c2cccc([N+](=O)[O-])c2)s1,i
O=C(Cn1cnnn1)N1CCC(N2CCCC(C(=O)N3CCCC3)C2)CC1 (configuration not stated),i
Cc1ccc(S(=O)(=O)n2c([N+](=O)[O-])cnc2C)cc1,i
Cc1ccc(NC(=O)c2ccccc2C)cc1OCc1cc(=O)n2cccc(C)c2n1,33%*
COC(=O)c1sc2ccccc2c1NC(=O)c1ccc(Br)cc1,i
CC(C)c1ccc(N(C(=O)c2ccccc2F)C2C=CS(=O)(=O)C2)cc1 (configuration not stated),i
O=C(CSc1nc2ccccc2nc1-c1ccccc1)N1CCCCCC1,i
CC1CCCCC1NC(=O)C1(O)c2ccccc2NC(=O)N1c1ccc(Cl)cc1 (configuration not stated),i
CCCCOc1ccc(NC(=O)CC2SC(N)=NC2=O)cc1 (configuration not stated),i
CCN(CC)C(=O)C1CCCN(Cc2cccc(Br)c2)C1 (configuration not stated),i
COc1ccccc1C(=O)Nc1cccc(-c2nc3ncccc3o2)c1,i
N#Cc1c2nc[nH]c(=O)c2c2n1CCC2,i
CCc1ccccc1NC(=O)c1cccc(Br)c1,i
CCN1CCC(NC2c3ccccc3-c3ccccc32)CC1,i
C=C(C)CN(CC)Cc1ccc(-c2ccccc2[N+](=O)[O-])o1,33%*
CCC(C)NC(=O)c1ccc2c(c1)N(Cc1ccc(C)cc1)C(=O)CS2 (configuration not stated),i
CS(=O)(=O)c1nc2ccccc2n1Cc1ccccc1Cl,i
CCOc1ccc(S(=O)(=O)N=C2C=C(Nc3cccc(C)c3)C(=O)c3ccccc32)cc1,90%*
O=C(Nc1c2c(nn1-c1ccc(F)cc1)CS(=O)C2)C1(c2ccc(Cl)cc2)CCCC1 (configuration not stated),i
Cc1nc2ncccc2cc1C(=O)NC(CC(C)C)c1nnc2n1CCNCC2 (configuration not stated),i
COc1ccc(NS(=O)(=O)c2ccccc2)cc1,i
CCn1c(C2CCN(Cc3ccc(OC)c(COC)c3)CC2)n[nH]c1=O,i
SMILES,ST2 IL33 inh
CN(C)CCN1C(=O)C(=O)C(=C(O)c2ccc(F)cc2)C1c1cccs1 (configuration not stated),i
Cc1c(N=Cc2ccccc2)cc([N+](=O)[O-])cc1[N+](=O)[O-],i
CC1=C(C#N)C(c2ccc3c(c2)OCO3)C2=C(CC(c3ccccc3)CC2=O)N1 (configuration not stated),i
COc1cc2c(cc1OC)CN(Cc1ccc(OCc3ccccc3)c(OC)c1)CC2,i
CC(=O)Nc1cccc(-c2cc(C(F)(F)F)cc3[nH]cnc23)c1,i
O=C(CCN1C(=O)c2cccc([N+](=O)[O-])c2C1=O)Nc1ccc(F)cc1,i
CCOC(=O)C1=C(C)NC2=C(C(=O)c3ccccc32)C1c1cc(Cl)c(OC)c(OCC)c1 (configuration not stated),i
COc1ccc2cccc(O)c2n1,i
O=[N+]([O-])c1ccc(N2CCN(Cc3ccc(Br)s3)CC2)cc1,36%*
CC1=C[C@@H](CNC(=O)NC2CCCCC2)[C@H](C(C)C)C[C@H]1CC(=O)O,i
O=c1c2ccccc2c(-c2ccccc2)nn1-c1ccc(C(F)(F)F)cn1,i
CNc1nc2c(C)cccn2c(=O)c1C=Nc1ccccc1,33%*
COc1ccc(OCc2nc(C#N)c(N3CCCC3)o2)cc1,49%*
COc1ccc(OCC(O)CN2CCN(c3ccccc3F)CC2)c(C(C)(C)C)c1 (configuration not stated),i
Cc1ccnc(NC(c2ccc(N(C)C)cc2)c2ccc3cccnc3c2O)c1 (configuration not stated),32%*
CC1=C(/C=C/c2ccc(Cl)cc2Cl)C(=O)c2ccccc2C1=O,37%*
COc1ccc(CN(C)C2CCN(C)CC2)c(OC)c1,i
CC(C)CCC1=NC2(CCN(C(=O)Cn3cccn3)CC2)C(=O)N1,i
COc1ccc(S(=O)(=O)N=C2C(C)=CC(=O)C=C2C)cc1,i
COc1cc([N+](=O)[O-])ccc1N1CCCC1,38%*
CC(=O)C1=C(c2ccccc2)C(=O)c2ccccc2C1=O,48%*
CCOC(=O)Cn1c(Cl)nc2c1c(=O)n(C)c(=O)n2C,i
O=C(C1CC1)N1CCc2cc(S(=O)(=O)NCc3ccc4c(c3)OCO4)ccc21,36%*
CC1CCCN(CC(O)COc2ccc(C3CCCCC3)cc2)C1 (configuration not stated),i
O=C(NCCc1cccc(Cl)c1)NC1CCCCC1,i
SMILES,ST2 IL33 inh
O=[N+]([O-])c1c(Cl)ncnc1N1CCCCC1CO (configuration not stated),i
COc1ccccc1OCCOc1cccc(Cl)c1,i
COc1cc(C)c(CN2CCc3ccccc3C2)cc1C,i
O=c1c2cc(Br)ccc2oc2nc3n(c(=O)c12)CCCS3,i
CC(=O)n1cc(/C=C2\N=C(c3ccc(Cl)cc3)OC2=O)c2cc(Br)ccc21,i
O=C(Nc1ccc(N2CCCC2)cc1)C(Cl)(Cl)Cl,38%*
CCOC(=O)c1ccc(Nc2ncnc3c2cnn3-c2ccc(Cl)cc2)cc1,i
COc1ccc(-c2nc(-c3cccc([N+](=O)[O-])c3)no2)cc1OC,i
CNC(=O)C(=O)NCCN1CCNCC1,i
COc1ccc(-n2c(=O)c3ccccc3n(Cc3ccccc3C#N)c2=O)c(OC)c1,i
O=S(=O)(NC[C@H]1O[C@@H](CO)[C@@H](O)[C@H]1N1CCN(c2cccc(C(F)(F)F)c2)CC1)c1ccc(F)cc1,i
COC1CCN(S(=O)(=O)N2CCNC(C(=O)O)C2)CC1 (configuration not stated),i
Cc1cccc(NC(=O)c2cc3c([nH]c4ccccc43)c(C)n2)c1C,i
Cc1[nH]c2ccccc2c1C(=O)CCC(=O)O,i
COc1ccc2oc(CNC(=O)CCN3CCCCCCC3)nc2c1,i
N#Cc1cc2oc3ccccc3c3ccccc3oc2cc1C#N,i
CCS(=O)(=O)N1CCN(c2nc(N(C)C)nc3c2CCNC3)CC1,i
O=C(Cc1cccs1)N1CCC(Cc2ccccc2)CC1,i
O=C(CNC1=NCCC1)c1ccc(-c2ccccc2)cc1,i
Cc1ccc(CN2CCCC(CO)C2)cc1 (configuration not stated),i
